# Source: PubChem BioAssay (National Center for Advancing Translational Sciences (NCATS))
# An excerpt weighted towards active compounds, which were near 18% of everything screened.
# PLK1 PBD block = PLK1 (human) polo-box domain binding inhibition; P53350; Plk1 PBD binding of FITC phosphopeptide, fluorescence polarization; Potency, µM, inactives show max response, negative = inhibition, hits mostly inhibitors; 360,000 compounds, 2.8% hits; note: series mostly up to about 57 µM; nearly all actives have a fitted effect of over 65% in size
# Target sequence (P53350 whole entry, looked up, the tested form may be a part): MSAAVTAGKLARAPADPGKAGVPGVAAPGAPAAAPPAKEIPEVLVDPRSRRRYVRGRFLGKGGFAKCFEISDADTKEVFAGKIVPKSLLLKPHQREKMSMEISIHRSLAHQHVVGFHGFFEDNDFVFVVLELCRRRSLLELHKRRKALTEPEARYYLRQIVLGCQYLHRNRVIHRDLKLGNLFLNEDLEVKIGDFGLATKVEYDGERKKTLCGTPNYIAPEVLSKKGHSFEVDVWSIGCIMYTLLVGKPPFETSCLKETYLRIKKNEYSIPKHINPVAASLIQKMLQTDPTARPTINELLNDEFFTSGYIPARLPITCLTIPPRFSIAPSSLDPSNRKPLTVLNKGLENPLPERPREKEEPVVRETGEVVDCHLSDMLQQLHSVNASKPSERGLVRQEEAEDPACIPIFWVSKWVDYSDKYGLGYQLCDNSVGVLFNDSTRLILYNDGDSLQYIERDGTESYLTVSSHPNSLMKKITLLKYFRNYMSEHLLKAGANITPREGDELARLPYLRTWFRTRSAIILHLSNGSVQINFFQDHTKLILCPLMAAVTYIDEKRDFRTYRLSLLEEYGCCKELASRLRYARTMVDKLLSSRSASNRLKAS
# TDP1 cell noCPT = qHTS for Inhibitors of human tyrosyl-DNA phosphodiesterase 1 (TDP1): qHTS in cells in absence of CPT | DT40 Tdp1-/- hTDP1 cells, no CPT, ATP luminescence, 48 h | Potency, µM (top dose mostly 46.2 µM), for the others: at the top dose activity change, negative = growth inhibition, hits mostly inhibitors | 420,000 compounds, 15% hits | AID 686978, 2013; note: nearly all actives have a fitted effect of over 55% in size
#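 DT40 Tdp1-/-;hTDP1 cells, no CPT (DMSO vehicle only), 400 cells/well; compounds pin-transferred; ≥48 hr, 37 °C; CellTiter-Glo 30 min RT dark, luminescence read.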
# TDP1 inh = inhibitors of human tyrosyl-DNA phosphodiesterase TDP1. recombinant TDP1, AlphaScreen DNA substrate cleavage. Potency, µM (top dose mostly 130 µM), for inactives: top-dose activity change, negative = inhibition, usual class: inhibitors. 350,000 compounds, 0.28% hits. AID 485290; note: nearly all actives have a fitted effect of over 40% in size
#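 Here, a 5' biotin and 3' phosphotyrosine-FITC DNA oligonucleotide reports Tdp1 activity: intact substrate bridges AlphaScreen beads, while cleavage leaves a 3' phosphate and drops signal. All incubations at room temperature.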
# GCN5L2 inh = blocks human GCN5L2 histone acetyltransferase | AID 504327 | Potency, µM (top dose mostly 58.9 µM), for inactives: top-dose activity change, negative = inhibition, usual class: inhibitors | 390,000 compounds, 0.21% hits | GCN5L2 HAT assay, ThioGlo1 CoA-SH fluorescence | Q92830
#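 GCN5L2 (20 nM) in 50mM HEPES pH 7.5, 0.1mM EDTA, 0.01% Tween-20 preincubated 15 min with compounds at room temperature. Reaction started with H3(1-25) 75uM, acetyl-CoA 70uM, ThioGlo1 50uM; CoA-thiol fluorescence (Ex340/Em540) read at 0 and 20 min.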
# TDP1 cell CPT = growth inhibition of DT40 Tdp1-/-;hTDP1 cells with camptothecin (screen for TDP1 inhibitors) | Potency, µM (doses to about 46.2 µM), inactives show at the top dose activity change, negative = growth inhibition, most hits filed as inhibitors | 420,000 compounds, 12% hits | AID 686979 | chicken DT40 Tdp1-/-;hTDP1 cells + 20 nM CPT, ATP luminescence, 48 h; note: nearly all actives have a fitted effect of over 55% in size
#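 Chicken DT40 Tdp1-/- cells complemented with human TDP1, 400 cells/well, exposed to compounds plus 20 nM camptothecin for at least 48 h at 37 C; viability read as ATP content by CellTiter-Glo luminescence.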
# VDR inh = inhibitors of human vitamin D receptor; VDR-SRC2-3 peptide fluorescence polarization, 2 h; 400,000 compounds, 0.93% hits; AID 504847; P11473; Potency, µM, inactives show max response, negative = inhibition, usual class: inhibitors
#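 Fluorescence polarization assay of small-molecule disruption of VDR binding to coregulator peptide SRC2-3. Compounds and controls pin-transferred, then read after 2 h incubation at ambient room temperature.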
# * = called active by the depositor; ? = inconclusive; . = no result shown; [ ] = remark or other dose. Calls come from the whole dose curve; as a rule, active = well fitted curve in the direction sought with a large enough effect; inconclusive = small, poorly fitted or top-dose-only effect, or another doubt; inactive = no such curve, though single readings can be large; an effect the other way counts as inactive or inconclusive. % is set by controls: 0 for no effect and ±100 for the full control effect; potency is the fitted concentration of half-maximal effect.
SMILES,PLK1 PBD block,TDP1 cell noCPT,TDP1 inh,GCN5L2 inh,TDP1 cell CPT,VDR inh
COc1ccccc1Oc1nc2c(C)cccn2c(=O)c1/C=C(\C#N)c1nc2ccccc2[nH]1,.,-10%,0%,-12%,-1%,-11%
COc1ccc(C(=O)Nc2sc(C)c(-c3ccccc3)c2C#N)cc1OC,?,21µM*,1%,-20%,?,4%
CC(C)=CCc1c(O)cc2oc3c(CC=C(C)C)c(O)c(O)c(CC=C(C)C)c3c(=O)c2c1O,-21%,21µM*,.,-25%,?,-11%
CN(C)c1nc(CN2CCCCC2c2cccnc2)nc2ccccc12 (stereo not drawn),.,0%,.,.,-2%,.
O=C(NCCc1ccccc1)c1nnc(Cc2cccc(F)c2)o1,.,-23%,-5%,-8%,-12%,13%
COCCNc1nc(NCc2ccc(NC(C)=O)cc2)c2sc(-c3ccccc3)cc2n1,-7%,4.1µM*,.,.,3.3µM*,.
Cn1cccc1C(=O)NC(=O)COC(=O)c1ccc(S(C)(=O)=O)cc1,-4%,-6%,0%,-6%,?,13%
O=C(NCCc1ccccn1)c1cncc(Br)c1,-3%,-22%,14%,2%,6%,0%
COc1ccc([C@H]2CC(=O)C=C(c3cc(Cl)ccc3OC)C2)cc1,-5%,?,-2%,-9%,13µM*,-4%
CCOC(=O)c1c(NC(=O)C2CCCCC2C(=O)O)sc2c1CCCCC2 (stereo not drawn),?,-2%,3%,-8%,0%,-13%
O=S(=O)(c1ccc(SCc2ccc(Cl)cc2)nc1)N1CCCC1,-13%,15µM*,-9%,-1%,?,-1%
Cc1ccc(C)c2sc(N3CCN(C(=O)c4ccco4)CC3)nc12,.,18µM*,8%,-5%,?,8%
CCCCn1c(CCNC(=O)c2ccc(F)cc2)nc2ccccc21,.,?,3%,-13%,-22%,-2%
CCN(Cc1ccccc1)C(=O)c1cccc(S(=O)(=O)N2CCN(c3ccccc3)CC2)c1,4%,21µM*,-1%,-10%,16µM*,-5%
CN1CCN(C(=O)c2ccc(-c3cnc4cccnn34)cc2)CC1,-11%,-12%,.,.,-30%,.
CC(C1CCN(Cc2cn(C)nc2-c2cccc(Cl)c2)CC1)N1CCOCC1 (stereo not drawn),0%,?,0%,-2%,?,-2%
COC(=O)c1ccc2c(=O)n(CCCCCC(=O)NC(C)C)c(=O)[nH]c2c1,-13%,21µM*,3%,-4%,?,-7%
COc1ccc(Oc2ncc3nc(-c4ccccc4)c(=O)n(CCC#N)c3n2)cc1,.,?,.,-21%,18%,-1%
CCCC(C(=O)Nc1ccc2c(C)cc(=O)oc2c1)c1ccccc1 (stereo not drawn),-9%,?,3%,-13%,26µM*,6%
O=C(c1cc(Br)ccc1O)N1CCN(S(=O)(=O)Cc2ccccc2)CC1,5%,12µM*,1%,1%,?,-19%
COC(=O)N1CCc2c(sc(NC(=O)C3COc4ccccc4O3)c2C(N)=O)C1 (stereo not drawn),11µM*,16µM*,2%,-10%,15µM*,89µM*
CCc1ccccc1NC(=O)CSC1=C(C#N)C(c2ccc(O)c(OC)c2)C2=C(CCCC2=O)N1 (stereo not drawn),11µM*,23µM*,4%,-1%,21µM*,-13%
O=C(NC1CC1)C1=C[C@@H](c2c[nH]c3ccccc23)C[C@@H](OCCCCO)O1,-5%,-28%,0%,1%,-1%,-5%
Cc1ccc(Cl)cc1NC(=O)C(=O)NCC(c1cccnc1)N1CCc2ccccc21 (stereo not drawn),.,13µM*,8%,-12%,13µM*,6%
